Source: PubChem BioAssay
Sampled rows, rich in hits. Any-hit rate of the full collection: about 10%.
HP1b chromo inh – inhibitors of HP1-beta chromodomain binding to methylated histone tails | Potency, µM (top dose mostly 114 µM), actives largely listed as inhibitors | hit rate 0.56% among 390,000 | AID 540317 | AlphaScreen HP1-beta / biotin-H3K9me3 peptide binding; further: nearly all actives have a fitted effect of over 70% in size
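HP1-beta protein (50 nM final) preincubated 30 min at room temperature with biotinylated H3(1-18)K9me3 peptide (50 nM) in PBS pH 7.4, 0.01% Tween-20, then compound added for 30 min. AlphaScreen streptavidin donor/nickel chelate acceptor beads (10 ug/mL final), 30 min dark, luminescence read.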
BAZ2B block – blocks human BAZ2B. hit rate 4.4% among 360,000. Q9UIF8. AID 504333. AlphaScreen BAZ2B-H3K14Ac peptide displacement. Potency, µM (highest dose often 114 µM), actives largely listed as inhibitors; further: nearly all actives have a fitted effect of over 60% in size
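Complex of BAZ2B and biotin-H3K14Ac (50 nM apiece) forms over 30 min at RT, then faces library compounds up to 110 uM for another 30 min; AlphaScreen beads added, 20 min dark incubation, luminescence read.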
G9a inh – G9a (human) methyltransferase inhibition. Q96KQ7. G9a H3K9 monomethylation, AlphaScreen, 2 h. Potency, µM (series often up to 102 µM), hits mostly inhibitors. hit rate 8.8% among 350,000. AID 504332; further: nearly all actives have a fitted effect of over 75% in size
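Using a bead-based AlphaScreen, monomethylated H3K9 product from 2 h room-temperature reactions (G9a 20 nM, peptide 500 nM, SAM 20 uM) was detected with 0.5 ug/mL rabbit anti-H3K9me1 antibody.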
GLS inhibitor – glutaminase GLS (human) inhibition. hit rate 0.21% among 410,000. GLS enzymatic activity, qHTS titration. O94925. Potency, µM (highest dose often 45.5 µM), usual class: inhibitors
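Two-point fluorescence kinetic (t0, 30 min RT) for hKGA; glutamate detected via glutamate oxidase–HRP–Amplex Red. Substrate: 1 mM L-glutamine solution; buffer 45 mM KH2PO4, pH 8.2.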
JMJD2A Tudor – JMJD2A Tudor domain (human) inhibition. O75164. Potency, µM (top dose mostly 114 µM), hits mostly inhibitors. hit rate 4.4% among 390,000. AlphaScreen JMJD2A-Tudor / H3K4me3 peptide binding; further: nearly all actives have a fitted effect of over 50% in size
Target sequence (O75164 whole entry, looked up, the tested form may be a part): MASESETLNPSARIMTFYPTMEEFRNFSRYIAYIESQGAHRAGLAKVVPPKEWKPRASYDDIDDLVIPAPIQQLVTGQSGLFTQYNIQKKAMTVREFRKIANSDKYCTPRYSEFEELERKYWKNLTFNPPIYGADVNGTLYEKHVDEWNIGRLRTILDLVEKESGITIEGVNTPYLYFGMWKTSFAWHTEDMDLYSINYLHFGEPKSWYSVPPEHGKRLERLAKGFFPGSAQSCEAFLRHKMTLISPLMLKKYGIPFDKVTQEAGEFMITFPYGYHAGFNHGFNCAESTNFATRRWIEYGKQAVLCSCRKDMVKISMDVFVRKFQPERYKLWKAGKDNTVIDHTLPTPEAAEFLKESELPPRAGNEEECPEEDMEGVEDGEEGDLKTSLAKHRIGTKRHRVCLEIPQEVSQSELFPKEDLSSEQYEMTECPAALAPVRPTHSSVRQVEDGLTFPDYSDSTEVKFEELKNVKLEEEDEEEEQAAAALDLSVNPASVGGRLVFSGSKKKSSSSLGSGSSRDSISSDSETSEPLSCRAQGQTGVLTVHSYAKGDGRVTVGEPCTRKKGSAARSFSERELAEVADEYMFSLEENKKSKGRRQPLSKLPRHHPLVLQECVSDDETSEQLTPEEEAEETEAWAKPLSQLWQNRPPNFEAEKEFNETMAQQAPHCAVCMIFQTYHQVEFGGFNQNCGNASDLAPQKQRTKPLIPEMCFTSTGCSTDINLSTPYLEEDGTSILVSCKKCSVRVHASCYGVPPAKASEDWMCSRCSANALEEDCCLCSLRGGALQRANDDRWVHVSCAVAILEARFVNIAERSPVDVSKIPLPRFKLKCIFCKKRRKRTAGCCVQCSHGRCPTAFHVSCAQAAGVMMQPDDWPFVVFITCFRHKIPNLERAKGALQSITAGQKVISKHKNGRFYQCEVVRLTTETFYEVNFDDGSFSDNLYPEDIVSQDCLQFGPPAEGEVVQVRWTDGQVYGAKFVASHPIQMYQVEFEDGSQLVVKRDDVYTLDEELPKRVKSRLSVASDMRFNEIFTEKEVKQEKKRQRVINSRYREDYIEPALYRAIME
Large screens that a line does not name were inactive; ! = not active in a repeat. The call rests on the fitted dose curve; in most records, active means well fitted curve in the direction sought with a large enough effect; inconclusive means small, poorly fitted or top-dose-only effect, or another doubt; inactive means no such curve, though single readings can be large; an effect the other way counts as inactive or inconclusive.

CCCCC(=O)Nc1c(C(=O)N2CCN(c3ccccc3F)CC2)oc2ccccc12	G9a inh inconclusive
Nc1c(C(=O)NCC2CCCO2)c2nc3ccccc3nc2n1Cc1ccco1 (centres undefined)	none
CCOc1cc2c(cc1OCC)-n1cccc1C(c1ccc(OC)c(OC)c1)NC2 (centres undefined)	BAZ2B block inconclusive, JMJD2A Tudor inconclusive
CC(=O)C1CCC2C3CCC4=CC(=O)CC[C@@]4(C)C3CC[C@]12C (some centres undefined)	none (no result: HP1b chromo inh, BAZ2B block, GLS inhibitor, JMJD2A Tudor)
O=C(O)[C@H]1[C@H]2CN[C@H](C(=O)O)[C@H]21	none (no result: HP1b chromo inh, BAZ2B block, GLS inhibitor, JMJD2A Tudor)
Cc1ccc(-n2c(C)cc(/C=C3/C(=O)NC(=O)N(C)C3=O)c2C)cc1	G9a inh inconclusive
CN1C(=O)C(=Cc2cn(CC(=O)N3CCCC3)c3ccccc23)C(=O)N(C)C1=O	G9a inh 28µM
Cc1[nH]c2ccc(O)cc2c1CCN	G9a inh 3.55µM, JMJD2A Tudor inconclusive
c1ccc2c(c1)OCC(C1=NCCN1)O2 (centres undefined)	BAZ2B block inconclusive, G9a inh 28.2µM
CCNC(C)Cc1ccc2c(c1)OCO2 (centres undefined)	none (no result: HP1b chromo inh, BAZ2B block, G9a inh, JMJD2A Tudor)
CN(C)c1ccc(/C=C/C=C2/C(=O)NC(=O)N(c3ccccc3)C2=O)cc1	HP1b chromo inh 16µM, BAZ2B block 13µM, G9a inh 16µM, JMJD2A Tudor inconclusive
Cn1c(N2CCNCC2)nc2ccccc21	none
C[n+]1c(-c2ccccc2)cc(CCCCc2cc(-c3ccccc3)[n+](C)c(-c3ccccc3)c2)cc1-c1ccccc1	BAZ2B block inconclusive, G9a inh 40µM, JMJD2A Tudor inconclusive
COc1ccc2c(c1)NP(=S)(c1ccccc1)N2C (centres undefined)	HP1b chromo inh 35µM, JMJD2A Tudor 50µM (no result: BAZ2B block, G9a inh)
CN1CCN2c3ccc(N)cc3CC3(C(=O)NC(=O)NC3=O)C2C1 (centres undefined)	BAZ2B block 7.94µM, G9a inh 17.8µM, JMJD2A Tudor 89.1µM
NC1CCCCC1N=Cc1c(O)n(Cc2ccc(F)cc2)c(=O)[nH]c1=O (centres undefined)	BAZ2B block inconclusive, G9a inh 0.89µM
Cc1ccccc1-n1c(/C=C/c2ccc(N(C)C)cc2)nc2ccccc2c1=O	BAZ2B block 22.4µM, JMJD2A Tudor 22.4µM
COC(=O)CSC1=NN1c1cc(C)nc(N)n1	G9a inh 50.1µM
Cc1ccc2c(Cl)cc(Cl)c(O)c2n1	GLS inhibitor inconclusive (no result: BAZ2B block, G9a inh)
NCCc1c(Cc2ccccc2)[nH]c2ccccc12	none (no result: BAZ2B block, G9a inh)
Nn1c(COc2ccc(Cl)cc2)n[nH]c1=S	G9a inh 1.8µM, JMJD2A Tudor 32µM
O=C1NC(=S)N(c2ccc(Cl)cc2)C(=O)/C1=C/N1CCN(C(=O)c2ccco2)CC1	G9a inh 50µM
COc1cc(/C=C2\C(=O)NC(=O)N(c3ccccc3)C2=O)c([N+](=O)[O-])cc1OC	G9a inh 10µM
COc1ccc(N2C(=O)NC(=O)/C(=C/c3cccc(OC(=O)c4cccs4)c3)C2=O)cc1Cl	BAZ2B block 79µM, G9a inh 10µM
COC12c3ccccc3-c3ccccc3C1C(C(=O)O)C2C(=O)O (centres undefined)	GLS inhibitor 17.8µM (no result: HP1b chromo inh, BAZ2B block, G9a inh, JMJD2A Tudor)
CC1(C)CSC(=NCc2ccccc2)N1	none
c1ccc(CNC2CCCCCCC2)cc1 (tested in a mixture with another compound)	none (no result: BAZ2B block, G9a inh)
CCCCn1c(O)c(/C=N/NC(=O)c2ccncc2)c(=O)[nH]c1=S	BAZ2B block 79µM
COc1ccc(N2C(=O)/C(=C/c3cc(C)n(-c4ccc(C)cn4)c3C)C(=O)NC2=S)c(OC)c1	BAZ2B block inconclusive, G9a inh 32µM, GLS inhibitor inconclusive, JMJD2A Tudor 40µM
CC1(C)NCCN2C(=O)CSC21 (centres undefined)	G9a inh 79.4µM
CCOC(=O)C(=O)NC1CCSC1=O (centres undefined)	G9a inh 50.1µM
Cc1ccc(N2C(=O)NC(=O)/C(=C\C=C\c3ccco3)C2=O)cc1	G9a inh 35µM
O=C(O)c1[nH]c(=O)[nH]c(=O)c1F	BAZ2B block 50.1µM, G9a inh 28.2µM, JMJD2A Tudor 7.08µM
OCCNCCc1c[nH]c2ccc(OCc3ccccc3)cc12	BAZ2B block inconclusive, G9a inh inconclusive, JMJD2A Tudor 39.8µM
CC1=NN=C(c2ccc(N)cc2)c2cc3c(cc2C1)OCO3	BAZ2B block inconclusive, G9a inh 7.52µM!, JMJD2A Tudor inconclusive
O=C1NC(=O)C2(Cc3ccccc3N3CCOCC32)C(=O)N1c1ccccc1 (centres undefined)	none
COc1ccc2c(C(=O)c3ccc(Cl)cc3)c(C)n(CC(=O)O)c2c1	none (no result: HP1b chromo inh, BAZ2B block, G9a inh, JMJD2A Tudor)
Cc1cccc(NP(C)(=O)c2nc3c(s2)CCCC3)c1 (centres undefined)	G9a inh inconclusive
Cc1cccc(-n2c(C)nc3ccccc3c2=O)c1C	none
OCCN(CC#CC(O)(c1ccccc1)C1CCCC1)CCO (centres undefined)	G9a inh 50µM, JMJD2A Tudor inconclusive
CN1C(=O)/C(=C/c2ccc(Cl)s2)C(=O)NC1=S	JMJD2A Tudor 25.1µM (no result: G9a inh)
Cc1ccc(N2C(=O)NC(=O)/C(=C\c3ccoc3)C2=O)cc1	BAZ2B block inconclusive, G9a inh 45µM
COc1ccccc1NC(=O)c1cc[n+](C)cc1	BAZ2B block inconclusive, G9a inh 35.5µM
COc1ccc2[nH]c3c(c2c1)CCN1C(=O)C(CC(=O)NCc2cccc(C(F)(F)F)c2)C[C@H](C(=O)N2CCCCC2)[C@@]31C (some centres undefined)	JMJD2A Tudor inconclusive (no result: BAZ2B block, G9a inh)
Cc1ccc(N2C(=O)NC(=O)/C(=C/c3ccc(OC(=O)c4cccs4)cc3)C2=O)cc1	G9a inh 13µM, JMJD2A Tudor 89µM
CC[C@@H]1CN2CCc3cc(OC)c(OC)cc3[C@H]2C[C@@H]1C[C@H]1NCCc2cc(OC)c(OC)cc21	none (no result: HP1b chromo inh, BAZ2B block, GLS inhibitor, JMJD2A Tudor)
CC1CCc2cc(F)cc3c(=O)c(C(=O)O)cn1c23 (centres undefined)	BAZ2B block 56µM, G9a inh 8.9µM, JMJD2A Tudor inconclusive
Cc1ccccc1-n1c(-c2ccc([N+](=O)[O-])cc2)nc2ccccc2c1=O	G9a inh 70.8µM
